FMDV inh: High Throughput Screening for Foot and Mouth Disease Virus Antivirals | 1.2% of 410,000 active | FMDV antiviral cell-based qHTS | Potency, µM (doses to about 57.9 µM), for the others: at the highest dose activity change, negative = inhibition, most hits filed as inhibitors; calls by dose curve; tested in HEK293T cells; also: read-out not given here; nearly all actives have a fitted effect of over 45% in size
Lassa entry inh: qHTS for Inhibitors of binding or entry into cells for Lassa Virus; AID 540256, 2011; Lassa virus pseudotype entry inhibition, cell reporter; Potency, µM (titrated, usually from 37.9 µM), inactives show at the top dose activity change, negative = inhibition, actives largely listed as inhibitors; 1.2% of 300,000 active; calls by dose curve; tested in HEK293 cells; also: nearly all actives have a fitted effect of over 50% in size
Marburg entry inh: qHTS for inhibitors of binding or entry into cells for Marburg Virus; Marburg virus pseudotyped entry inhibition, cell reporter; Potency, µM (titrated, usually from 37.8 µM), without a hit: at the top dose activity change, negative = inhibition, most hits filed as inhibitors; 1.8% of 300,000 active; AID 540276, 2011; calls by dose curve; tested in HEK293 cells
HCV inh: qHTS Assay for Inhibitors of Hepatitis C Virus (HCV) | Huh7.5.1 HCVcc-Cre infection, luciferase reporter, 44 h | Potency, µM (doses to about 41.8 µM), for inactives: at the top dose activity change, negative = inhibition, hits mostly inhibitors | 3.4% of 340,000 active
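Whole-lifecycle infectious HCVcc-Cre system; cells 1,000/well, compound then virus (~0.5 moi) added 4 h after plating, 44 h culture. Luciferase read 15 sec following 15 min substrate incubation, room temp.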
RE007 growth inh: qHTS Assay for Inhibitors of the HIV-1 protein Vpr; Potency, µM (top dose mostly 92.2 µM), inactives show top-dose activity change, negative = less growth, hits mostly inhibitors; 0.21% of 360,000 active; S. pombe RE007 Vpr strain, BacTiter-Glo ATP luminescence, 24 h; AID 651644, 2012; active = well fitted falling curve with a large enough effect; inconclusive = small, poorly fitted or top-dose-only effect; inactive = no such curve, though single readings can be large or run the other way; also: nearly all actives have a fitted effect of over 50% in size
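Fission yeast RE007 carrying one integrated HIV-1 vpr copy, seeded at OD 0.01 in PMG+AL medium with 23 nL pinned compound. Grown 24 h at 30 degrees; viability read by BacTiter-Glo luminescence after 5 min.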
Sm TGR inh: qHTS Assay for the Inhibitors of Schistosoma Mansoni Peroxiredoxins; purified TGR, DTNB reduction, TNB absorbance 405 nm; Potency, µM (series often up to 114 µM), for the others: top-dose activity change, negative = inhibition, hits mostly inhibitors; 3% of 360,000 active; AID 485364, 2010; also: nearly all actives have a fitted effect of over 60% in size
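First, TGR (20 nM dispensed) and NADPH were mixed with compound. Second, a 15 min room-temperature incubation followed. Third, further NADPH and then DTNB were added to start the reaction. Finally, TNB absorbance was monitored kinetically.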
Active calls of the source: *; u = inconclusive; x = no result shown; ! = not active in a repeat; [ ] = dose if it differs, or a comment. The list is not random: actives were taken first. Their share in the collection is about 7.2%. Unless noted, calls follow the shape of the dose curve; as a rule, active = well fitted curve in the direction sought with a large enough effect; inconclusive = small, poorly fitted or top-dose-only effect, or another doubt; inactive = no such curve, though single readings can be large; an effect the other way counts as inactive or inconclusive. % is scaled to controls: 0 for no effect and ±100 for the full control effect; potency is read from the fitted curve at half-maximal effect.

SMILES	FMDV inh	Lassa entry inh	Marburg entry inh	HCV inh	RE007 growth inh	Sm TGR inh
CCCCN(CC)Cc1ccc(CNC(=O)Nc2ccc(Cl)cc2)o1	0%	u	u	u	-18%	10%
COc1ccccc1N1CCN(C(=O)CSc2nc3ccccc3nc2N2CCCCC2)CC1	-7%	x	x	u	-12%	-24%
COc1ccc2nc(NC(=O)c3cccc(OCc4c(C)noc4C)c3)sc2c1	-26%	u	u	0.35µM*	11%	u
N#Cc1c[nH]n2c(NC3CCCC3)c(-c3cccc(Br)c3)nc12	-17%	u	u	x	x	-1%
COc1ccc2nc(NC(=O)c3ccoc3C)sc2c1	-1%	-28%[14.3 µM]	u	14µM*	u	2%
C=CCn1c(Cc2cccs2)nnc1SCC(=O)NCc1ccco1	u	2%	13%	19%	19%	-18%
CC(=O)N=c1sc2ccccc2n1C	10%	8%	8%	13%	1%	-24%
CCc1ccc(NC(=O)CN2C(=O)c3ccccc3Sc3ccc(C(=O)N4CCCC4)cc32)cc1	-9%	-20%[46.1 µM]	x	x	x	0%
Nc1nc2ncc(=O)[nH]c2c(=O)[nH]1	1%	x	x	x	x	x
Cc1c(C(=O)NCc2ccc(Cl)cc2)sc2nc3n(c(=O)c12)CCCCC3	-5%	12%[46.1 µM]	x	x	x	35µM*
CCn1nnc(-c2ccccc2NC(=O)c2cc(OC)cc(OC)c2)n1	x	6%	-9%	u	-7%	-9%
Cc1ccc(/C=N/n2c(-c3cccnc3)n[nH]c2=S)o1	-17%	7%[46.1 µM]	-17%[46.1 µM]	13%	8%	28µM*
O=C(/C=C/Nc1ccccc1F)c1ccc(Br)cc1	-62%	u	u	u	8%	-2%
COC(=O)c1c(OCCN2CCCCC2)cc(=O)n2c1CCN(Cc1cccc3nccnc13)CC2	2%	x	x	x	x	x
Ic1ccccc1CN[C@@H]1C2CCN(CC2)[C@H]1C(c1ccccc1)c1ccccc1	x	x	4.6µM*	x	x	x
COc1cccc(C(=O)Nc2nc(-c3ccc(S(=O)(=O)N4CCOCC4)cc3)cs2)c1	u	11µM*	u	10µM*!	13%	4%
CCOC(=O)C1=C(C)NC(=O)NC1c1ccc([N+](=O)[O-])o1 (configuration not stated)	4%	x	x	15%	9%	40µM*
O=C(Nc1ccccc1)c1ccc(-c2ccc([N+](=O)[O-])cc2)o1	1%	-9%	15%[46.1 µM]	-15%	16%	3.5µM*
COc1ccc(CNC(=O)c2cc(S(=O)(=O)N3CCCCC3)ccc2Cl)cc1OC	14µM*	-26%	u	11µM*	1%	x
CCN(CC)S(=O)(=O)c1ccc(OCC(=O)NCc2ccco2)cc1	-3%	-25%	-14%[46.1 µM]	-6%	0%	22µM*
c1ccc(CCNc2ccnc3cc4ccccc4cc23)cc1	14µM*	x	u	6.3µM*	4%	4%
CCS(=O)(=O)Nc1cccc(C2=NN(S(=O)(=O)c3ccc(C)cc3)C(c3ccco3)C2)c1 (configuration not stated)	9%	x	x	-27%	-4%	u
CCN1CCN(CCNC(=O)c2ccc(/C=C3\Sc4ccccc4N(Cc4ccccc4F)C3=O)cc2)CC1	-24%	x	x	11µM*	13%	-4%
COc1ccccc1-c1cc2nc(C)c(CCC(=O)Nc3ccc(Br)c(C)c3)c(C)n2n1	-14%	-12%[46.1 µM]	u	x	x	-7%
O=C(NC(=S)Nc1ccc(CN2CCOCC2)cc1)c1ccc2c(c1)OCCO2	u	-24%	10µM*	35µM*	-29%	u
SMILES	FMDV inh	Lassa entry inh	Marburg entry inh	HCV inh	RE007 growth inh	Sm TGR inh
COCC(=O)Nc1cc(C(=O)N2CC3CCCC2C3)c2c(c1)nc(-c1ccncc1)n2C (configuration not stated)	-5%	x	x	x	x	x
CSc1nnc2c3ccccc3n(Cc3ccccc3)c2n1	-47%	-6%	-4%	1%	2%	-3%
CC1(C)CC(CCNC(=O)CCl)(c2ccccc2)CCO1 (configuration not stated)	-26%	x	x	10%	-3%	45µM*
CCCCN1C(=O)c2[nH]nc(-c3ccccc3O)c2C1c1cc(Br)c(O)c(OC)c1 (configuration not stated)	-8%	u	4%[46.1 µM]	x	x	56µM*
O[C@@H]1CO[C@@H](C=Cc2ccccc2)[C@H]1OCc1cccc(Br)c1	x	u	-5%[14.2 µM]	x	x	x
COc1ccc(C2=NN(c3ccccc3)C(=O)/C2=C\c2ccc(O)c(OC)c2)cc1	37%	x	x	8%	-16%	-7%
FC(F)(F)c1ccc(/C=N/NC(=S)NC2CCCCC2)cc1	-14%	-18%	-1%	7%	-8%	1%
O=C(CCn1cccc1)Nc1cccc(F)c1	2%	5%	13%	13%	-12%	35µM*
Cc1cc(C(=O)Nc2ccccc2-c2nc(CNC(=O)C3(C)CCCCC3)c(C)o2)c(C)o1	1%	x	x	x	x	x
CN(C)c1ccc(C=Cc2nccc3ccccc23)cc1	32%	x	x	x	u	x
CCCCn1c(O)c(C(CC)=NCCN2CCCCC2)c(=O)[nH]c1=O	-13%	0%	-5%	-9%	u	10µM*
CCOC1=C(NC(=O)C(C)(C)C)CC(OCC)=C(N2CCOCC2)C1	x	x	7%[46.1 µM]	x	x	x
Cn1nc(CC(=O)NCc2cccc3ccccc23)c2ccccc2c1=O	u	-14%	u	u	-15%	7%
S=C(NCc1cccnc1)Nc1cccc(Cl)c1	41%	15%	10%	-10%	-5%	32µM*
Cc1cccc(C(=O)NCC(=O)OCc2nc(N)nc(Nc3ccccc3C)n2)c1	-7%	x	x	4%	7%	x
Cc1nc2cc(C(=O)OCC(=O)NC(C)C(C)C)ccc2n1-c1ccccc1 (configuration not stated)	7%	8.2µM*	u	-1%	-13%	1%
Cc1ccc(NC(=O)C(Cc2ccccc2)n2cccc2)c(C)c1 (configuration not stated)	-11%	x	10%[46.1 µM]	x	x	-10%
O=C(Nc1ccc2oc(-c3cccnc3)nc2c1)c1cccnc1	13%	2%	0%	-2%	4%	-22%
O=C1CC(N(O)C2CC(=O)N(Cc3ccccc3)C2=O)C(=O)N1Cc1ccccc1 (configuration not stated)	u	-7%	u	-1%	45µM*	u
CC(C)c1ccc(/C=N/n2c(COc3ccccc3)n[nH]c2=S)cc1	-8%	1.6µM*	u	19%	u	0%
OC[C@@H]1CN(Cc2ccc(-c3ccccc3)cc2)C[C@H](n2cnc3c(NC4CCC4)ncnc32)O1	18µM*	x	x	x	4%	x
COc1ccc(OC)c(NC(=O)COC(=O)c2c3c(nc4ccccc24)CCCC3)c1	u	21µM*	5.2µM*	0.89µM*	5%	0%
O=C(NCCC1=CCCCC1)C(=O)NCc1ccccc1	32%	9%	-7%	0%	1%	14%
